Among the data in PubChem BioAssay are composite z-score and z-score values, retold here.

SMILES strings stand for the structures. Activity calls are given as the source filed them.

The nature of assay [1]: compounds binding Alexa647 anti-His antibody – biochemical, small-molecule microarray, 635 nm fluorescence, artefact control for SMM control protein annotation, primary screen (AID 1128).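 Further: score merges feature fluorescence with signal-to-noise for each printed compound spot.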 The conditions noted are these: higher = more signal.
The test system of assay [2] is Human papillomavirus type 1a E7 protein (residues 1-88). As to the kind of experiment: HPV1a E7 small-molecule binders, primary screen, biochemical, small-molecule microarray, residues 1-88, 635 nm (AID 1129). The conditions noted are these: small-molecule microarray binding, fluorescence 635 nm; higher = more signal.
Assay [3] deals with Focal adhesion kinase 1 (Homo sapiens) (UniProt Q05397). The assay can be described thus: PTK2 protein binding on printed compound slides – biochemical, small-molecule microarray, 635/667 nm fluorescence, BSA, DTT, primary screen (AID 1130).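 Further: composite of spot emission at 667 nm and signal to noise over triplicate slides.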 The conditions noted are these: 635 nm fluorescence, higher = more signal.
Chain of Focal adhesion kinase 1 (Homo sapiens) (Q05397 whole entry, looked up): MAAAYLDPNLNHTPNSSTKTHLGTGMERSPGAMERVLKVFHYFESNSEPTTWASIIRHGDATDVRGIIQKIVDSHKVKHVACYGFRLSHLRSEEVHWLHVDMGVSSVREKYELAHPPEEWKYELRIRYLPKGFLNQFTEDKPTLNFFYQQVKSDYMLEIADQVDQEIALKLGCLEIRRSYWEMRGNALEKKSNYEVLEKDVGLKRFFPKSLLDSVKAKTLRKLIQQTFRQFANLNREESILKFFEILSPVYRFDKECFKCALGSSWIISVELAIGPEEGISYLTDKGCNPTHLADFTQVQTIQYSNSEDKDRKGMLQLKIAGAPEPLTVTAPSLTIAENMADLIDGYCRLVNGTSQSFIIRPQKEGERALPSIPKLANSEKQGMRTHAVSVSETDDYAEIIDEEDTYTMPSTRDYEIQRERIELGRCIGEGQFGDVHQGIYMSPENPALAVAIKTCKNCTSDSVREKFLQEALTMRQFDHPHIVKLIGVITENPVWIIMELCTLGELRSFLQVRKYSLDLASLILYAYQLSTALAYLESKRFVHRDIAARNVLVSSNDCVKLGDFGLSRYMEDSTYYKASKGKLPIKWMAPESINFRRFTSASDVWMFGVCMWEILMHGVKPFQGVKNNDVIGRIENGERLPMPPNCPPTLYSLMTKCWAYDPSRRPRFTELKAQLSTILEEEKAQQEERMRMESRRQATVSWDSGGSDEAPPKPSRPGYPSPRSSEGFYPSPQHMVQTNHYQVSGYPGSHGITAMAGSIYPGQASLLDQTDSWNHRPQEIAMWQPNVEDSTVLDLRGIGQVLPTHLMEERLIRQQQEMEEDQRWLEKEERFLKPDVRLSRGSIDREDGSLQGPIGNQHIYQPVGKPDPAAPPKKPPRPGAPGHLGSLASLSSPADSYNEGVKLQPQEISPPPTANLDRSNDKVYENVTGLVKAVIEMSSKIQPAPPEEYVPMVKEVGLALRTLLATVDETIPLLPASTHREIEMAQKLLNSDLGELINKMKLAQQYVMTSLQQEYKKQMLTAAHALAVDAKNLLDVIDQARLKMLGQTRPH
Assay [4] relates to Fibrinogen (Alexa647-labelled). As to the kind of experiment: Alexa647-fibrinogen binding to printed small molecules – biochemical, small-molecule microarray, 635/667 nm fluorescence, artefact control for SMM control-protein annotation, profiling panel (AID 1131).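 Further: z-score merges 667 nm fluorescence with per-spot signal-to-noise over triplicate slides.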 The conditions noted are these: fibrinogen-A647 binding fluorescence, higher = more signal.
Assay [5] addresses Follistatin (Homo sapiens) (UniProt P19883). As to the kind of experiment: FST protein binding to printed compounds – biochemical, small-molecule microarray, 635/667 nm fluorescence, primary screen (AID 1132). To be noted: 635 nm fluorescence, higher = more signal.
Assay [6] deals with Fibroblast growth factor 2 (Homo sapiens) (UniProt P09038). As to the kind of experiment: basic fibroblast growth factor binding to printed compounds – biochemical, small-molecule microarray, 635/667 nm fluorescence, primary screen (AID 1133). To be noted: FGF2, fluorescence 635/667, higher = more signal.
Chain of Fibroblast growth factor 2 (Homo sapiens) (P09038 whole entry, looked up): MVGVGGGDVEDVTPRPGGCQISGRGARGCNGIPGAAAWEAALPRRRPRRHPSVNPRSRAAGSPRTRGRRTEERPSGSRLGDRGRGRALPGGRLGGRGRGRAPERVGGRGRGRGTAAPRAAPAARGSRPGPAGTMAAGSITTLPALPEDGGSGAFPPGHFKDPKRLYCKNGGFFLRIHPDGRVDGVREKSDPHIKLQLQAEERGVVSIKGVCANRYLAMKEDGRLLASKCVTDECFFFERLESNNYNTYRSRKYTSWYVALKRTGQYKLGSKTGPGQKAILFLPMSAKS
Assay [7] is described as follows: JC-1 mitochondrial potential readout, lung cancer cells – cell-based, A549, JC-1 fluorescence, basal, 24 h, 100 nL, profiling panel (AID 1138).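 Further: A549 lung adenocarcinoma cells under basal conditions with no added stimulus; test concentration not given here.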 To be noted: higher = more signal.
A further assay relates to Lefty1. As to the kind of experiment: Lefty1 protein binding to printed compounds – biochemical, small-molecule microarray, 635/667 nm fluorescence, primary screen (AID 1139). The conditions noted are these: fluorescence 635/667, higher = more signal.
For assay [8], the system named is wheat germ agglutinin (Triticum aestivum), Alexa647-labelled. As to the kind of experiment: Alexa647-WGA lectin binding to printed small molecules – biochemical, small-molecule microarray, 635/667 nm fluorescence, artefact control for SMM control-protein annotation, profiling panel (AID 1140).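 Further: score merges 667 nm feature emission with signal to noise over triplicate slides.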 The conditions noted are these: WGA-A647 binding, 635 nm fluorescence, higher = more signal.

Assay [9] addresses Luciferin 4-monooxygenase (Photinus pyralis) (UniProt P08659). As to the kind of experiment: inhibition of purified Photinus pyralis luciferase – biochemical, luminescence, purified enzyme, 2006 set, primary screen (AID 1141).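 Further: cell-free assay with purified firefly luciferase at 100 ng per well in PBS; test concentration not given here.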 The conditions noted are these: purified firefly luciferase, SteadyGlo luminescence, 30 min; higher = more signal, called active from +8 up or from −8 down.

Chain of Luciferin 4-monooxygenase (Photinus pyralis) (P08659 whole entry, looked up): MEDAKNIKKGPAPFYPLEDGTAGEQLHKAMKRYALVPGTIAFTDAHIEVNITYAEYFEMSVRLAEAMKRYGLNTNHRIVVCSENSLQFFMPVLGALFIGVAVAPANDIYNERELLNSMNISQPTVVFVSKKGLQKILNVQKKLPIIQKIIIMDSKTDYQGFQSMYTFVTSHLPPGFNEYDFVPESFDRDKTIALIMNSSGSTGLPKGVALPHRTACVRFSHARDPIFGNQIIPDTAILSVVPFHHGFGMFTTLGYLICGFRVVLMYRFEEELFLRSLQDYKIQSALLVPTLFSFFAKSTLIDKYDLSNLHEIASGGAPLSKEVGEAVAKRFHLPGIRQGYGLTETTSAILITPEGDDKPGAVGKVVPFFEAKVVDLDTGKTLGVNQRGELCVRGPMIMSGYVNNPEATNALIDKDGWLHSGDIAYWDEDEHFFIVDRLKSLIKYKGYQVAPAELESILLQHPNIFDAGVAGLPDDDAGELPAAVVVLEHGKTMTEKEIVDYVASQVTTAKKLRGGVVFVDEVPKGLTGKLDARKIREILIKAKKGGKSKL
Chain of Follistatin (Homo sapiens) (P19883 whole entry, looked up): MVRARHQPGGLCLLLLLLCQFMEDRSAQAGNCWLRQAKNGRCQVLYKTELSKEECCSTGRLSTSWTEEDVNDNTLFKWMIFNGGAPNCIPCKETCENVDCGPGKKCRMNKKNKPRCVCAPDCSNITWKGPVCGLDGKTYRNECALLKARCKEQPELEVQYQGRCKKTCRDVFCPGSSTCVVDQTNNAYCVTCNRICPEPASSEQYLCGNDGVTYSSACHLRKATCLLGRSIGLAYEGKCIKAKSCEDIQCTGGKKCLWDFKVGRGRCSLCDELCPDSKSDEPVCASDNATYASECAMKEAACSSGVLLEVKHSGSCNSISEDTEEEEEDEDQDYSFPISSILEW

For the compound `NCCCCCNC(=O)[C@H]1C[C@H]2C(=O)N[C@@H](Cc3ccccc3)C(=O)N2[C@H]1c1cccc(OCCO)c1`, the composite z-score in assay [1] stood at 0.614; in [2] it was 0.624; in assay [3] it was 0.163; in assay [4], 0.962; in [5], 1.07; in assay [6], 0.159. For the same compound, the composite z-score was 0.0778 with Lefty1 and 0.782 in assay [8]. Moreover, the z-score in [7] was 1.07; in [9] it was -1.4 (inactive).

Consider `COC(=O)C(CC#Cc1ccc2c(c1)[C@]1(C(=O)N2)[C@H](c2ccccc2OCCO)N2[C@H](c3ccccc3)[C@H](c3ccccc3)OC(=O)[C@H]2[C@@H]1C(=O)O)C(=O)OC`, for which the composite z-score amounted to 1.94 in assay [1]; 1.16 in assay [2]; 0.411 in [3]; 0.765 in [4]; 0.206 in assay [5]; 0.36 in assay [6]. The figures for the composite z-score (in the assay on Lefty1; in assay [8]) were 0.284 and 0.702, respectively. In addition, the z-score in [7] was 0.621; in assay [9], -2.37 (inactive).

In the case of `COCCCNC(=O)[C@@]1(Sc2ccc(C)cc2)CC(=O)N(Cc2ccccc2Cl)[C@@H]1c1ccc(CO)cc1`, the composite z-score in assay [1] came to 0.225; in assay [2], 1.12; in [3] it was 0.215; in [4], 0.833; in [5], 1.35; in assay [6] it was 1.24. Also, the composite z-score in the assay with Lefty1 is 1.13; in [8], 0.966. The figures for the z-score in [7] and in assay [9] were -0.689 and 1.14 (inactive), respectively.

Consider `Cc1c(NC(=O)/C(C#N)=C/c2cccc([N+](=O)[O-])c2)c(=O)n(-c2ccccc2)n1C`, for which the composite z-score in assay [1] was 0.551; in assay [2], 1.02; in [3], -0.148; in [4], 0.985; in assay [5], 0.7; in assay [6], 0.793. Besides, the values for the composite z-score (in the assay with Lefty1; in assay [8]) were 0.931 and 0.441, respectively. Also, the results for the z-score in [7] and in [9] were 0.365 and -1.09 (inactive), respectively.

For the compound `C=CCN(Cc1ccccc1)C(=O)C(c1cccs1)N(C(=O)/C=C\C(=O)O)c1ccc(CCOCCO)cc1` (stereo not given), the composite z-score in [1] was -0.709; in assay [2], -0.755; in assay [3] it was -0.618; in assay [4], -1.23; in assay [5], -1.32; in assay [6] it was -0.78. Further, the composite z-score in the assay on Lefty1 was -1.16; in assay [8] it was -1.01. Besides, the z-score in assay [7] was 1.37; in [9], -3.88 (inactive).

For the compound `CN1C(=O)C2C=CC(C(O)c3ccccc3)N(N3CCCCC3)C2C1=O` (stereo not given), the composite z-score was 0.841 in assay [1]; 1.04 in [2]; 0.352 in [3]; 0.412 in [4]; 0.602 in [5]; -0.234 in assay [6]. The composite z-score was 0.0104 in the assay with Lefty1 and 0.573 in [8]. Moreover, the figures for the z-score in assay [7] and in assay [9] were 0.0958 and -0.136 (inactive), respectively.

`COC(=O)c1c(CC[C@@H](CO)NC(=O)N[C@H](Cc2ccccc2)Cn2cc(-c3ccccn3)nn2)oc(C(C)=O)c1C(=O)OC`: the composite z-score in assay [1] is 1.52; in assay [2] it was -0.178; in [3] it was 0.0026; in assay [4], 0.801; in [5] it was 0.0798; in assay [6], 0.451. In addition, the composite z-score with Lefty1 was 0.004; in assay [8], 0.205. Moreover, the z-score is -0.117 in assay [7] and 0.67 (inactive) in assay [9].

In the case of `COCCCNC(=O)[C@@H]1c2ccccc2C(=O)N(Cc2ccccc2)[C@H]1c1ccc(CO)cc1`, the composite z-score was 1.67 in [1]; 1.01 in assay [2]; -0.174 in assay [3]; 0.185 in assay [4]; 0.928 in assay [5]; 0.594 in assay [6]. For the same compound, the composite z-score with Lefty1 came to 0.206; in assay [8], 0.31. In addition, the z-score was 1.29 in [7] and 0.519 (inactive) in assay [9].

Regarding `COc1ccc(C(O)C2C=CC3C(=O)N(C)C(=O)C3N2NC(=O)OC(C)(C)C)c2ccccc12` (stereo not given), the composite z-score was 1.62 in assay [1]; 1.28 in assay [2]; 0.685 in [3]; 0.988 in [4]; 0.832 in assay [5]; -0.161 in assay [6]. The composite z-score is -0.33 in the assay with Lefty1 and 1.31 in [8]. The z-score in assay [7] is -0.771; in [9], -0.9 (inactive).

Take `O=C1O[C@@H](c2ccccc2)[C@@H](c2ccccc2)N2[C@@H](c3ccccc3OCCO)[C@]3(C(=O)Nc4ccccc43)[C@@H](C(=O)O)[C@H]12`: the composite z-score in [1] is 0.969; in assay [2] it was 0.718; in assay [3], 0.66; in assay [4], 0.882; in assay [5], -0.0086; in assay [6] it was -0.166. Also, the composite z-score was -0.474 in the assay with Lefty1 and 0.56 in assay [8]. Besides, the values for the z-score in assay [7] and in assay [9] were -0.184 and -1.55 (inactive), respectively.

Take `CCCNC(=O)[C@@H]1c2ccccc2C(=O)N(Cc2ccccc2OC)[C@H]1c1ccc(CO)cc1`: the composite z-score stood at 2.08 in [1]; 1.22 in [2]; 0.609 in assay [3]; 0.937 in assay [4]; 0.98 in assay [5]; 1.06 in assay [6]. The composite z-score in the assay on Lefty1 worked out at 0.482; in assay [8], 0.712. Further, the z-score in assay [7] was 1.53; in assay [9], -0.452 (inactive).

Turning to `O=C1[C@H]2C=C(I)[C@H](C[C@@H]2OCCCCO)[C@@]12CO2`, the composite z-score was -0.276 in assay [1]; 0.0789 in [2]; 0.465 in assay [3]; -0.327 in assay [4]; 0.167 in assay [5]; -0.0868 in assay [6]. The composite z-score with Lefty1 is 0.115; in assay [8] it was -0.428. Moreover, the z-score in [7] is -0.106; in assay [9] it was 0.291 (inactive).

With `CC(c1ccccc1)C(O)C1C=CC2C(=O)N(c3ccccc3)C(=O)C2N1Nc1ccccc1` (stereo not given), the composite z-score is 0.546 in assay [1]; 1.28 in assay [2]; 0.476 in [3]; 1.03 in assay [4]; 1.03 in [5]; -0.124 in assay [6]. For the same compound, the figures for the composite z-score (in the assay with Lefty1; in assay [8]) were 0.858 and 1.02, respectively. Moreover, the z-score in assay [7] was -1.27; in assay [9] it was -0.674 (inactive).

For the compound `CCN(CC)c1ccc(N2CC=CC34O[C@@H]5C=CCOC(=O)[C@@H]5[C@H]3C(=O)N(CCCCCCO)[C@@H]4C2=O)cc1` (stereo not given in full), the composite z-score in assay [1] was 0.449; in assay [2] it was -0.202; in assay [3], -0.148; in assay [4], -1.57; in [5] it was -0.0283; in [6], -0.666. Further, the composite z-score is 0.436 in the assay with Lefty1 and -0.0009 in assay [8]. Further, the values for the z-score in assay [7] and in assay [9] were 0.262 and -3.88 (inactive), respectively.

Consider `COCCOC(=O)N1C(=O)[C@@]2(c3cc(C#CC4(O)CCCCCC4)ccc31)[C@H](c1ccccc1OCCO)N1[C@H](c3ccccc3)[C@H](c3ccccc3)OC(=O)[C@H]1[C@@H]2C(=O)N1CCc2cc(OC)c(OC)cc2C1`, for which the composite z-score in assay [1] is 2.27; in assay [2], 1.23; in [3], 0.669; in [4] it was 0.895; in assay [5] it was 0.653; in assay [6], 0.461. The values for the composite z-score (with Lefty1; in [8]) were 0.8 and 0.632, respectively. The z-score was -0.932 in assay [7] and -0.022 (inactive) in assay [9].

For the compound `COCC(=C=CC[C@@H](O)c1ccc(OCCO)cc1)C[C@@H](O)c1ccccn1`, the composite z-score is 2.32 in [1]; -0.14 in [2]; 0.359 in assay [3]; 0.792 in assay [4]; 0.979 in [5]; 0.249 in [6]. For the same compound, the values for the composite z-score (in the assay on Lefty1; in assay [8]) were 0.517 and 0.643, respectively. For the same compound, the z-score is 0.0965 in assay [7] and -0.501 (inactive) in assay [9].
